Source: PubChem BioAssay (Tox21)
Results filed as inconclusive are left out. A number with no mark means an inactive call. Activity calls are given as the source filed them. The call rests on the fitted dose curve; in most records, active means well fitted cell-killing curve with a large enough effect in the repeat runs; inconclusive means weak or mixed curves, or effect the other way; inactive means flat fitted curve, though single readings scatter.

Assay: qHTS assay to identify small molecule agonists of the TGF-beta/Smad signaling pathway - cell viability counter screen (AID 1346829); further: top concentration of the series differs between compounds; nearly all actives have a fitted effect of over 45% in size
Conditions: SBE-bla HEK293T viability, CellTiter-Glo luminescence, 5 h; series mostly up to 76.8 µM; activity change, negative = cytotoxicity: at the top concentration
Source text: National Center for Advancing Translational Sciences [NCATS]
NIH Chemical Genomics Center [NCGC]
U.S. Environmental Protection Agency [EPA]
National Institutes of Environmental Health Sciences [NIEHS]
National Toxicology Program [NTP]
U.S. Food and Drug Administration [FDA]
Transforming growth factor beta (TGF-beta) superfamily consists of a large number of structurally related dimeric proteins that act as hormones or local mediators in regulating a wide range of biological functions. This superfamily includes TGF-betas themselves, the bone morphogenetic proteins (BMPs) and the activins. These ligands induce oligomerization of serine/threonine receptor kinases and phosphorylate the cytoplasmic signaling molecules of Smad protein family. CellSensor SBE-bla HEK 293T cell line (Life Technologies, Carlsbad, CA), responsive to TGF-beta was used to screen Tox21 10K compound library for identification of agonists/antagonists of the Smad signaling pathway. This cell line contains a beta-lactamase reporter gene under control of the Smad binding element (SBE) stably integrated into HEK 293T cells. Also cytotoxicity of the compounds was tested in parallel by measuring the cell viability using CellTiter-Glo assay system in the same wells.
Tox21 Assay Protocol Summary:
SBE-bla HEK 293T cells were dispensed at 4,000/well in 6 uL of assay medium into black wall/clear-bottom 1536-well plates using a Multidrop Combi (ThermoFisher Scientific, Waltham, MA) dispenser. After the assay plates were incubated at 37 C and 5% CO2 for an overnight, 23 nL of compounds dissolved in DMSO, positive controls or DMSO only was transferred to the assay plate by a Pintool station (Kalypsys, San Diego, CA). The assay plates were incubated at 37 C and 5% CO2 for 5 hr. One uL of LiveBLAzer B/G FRET substrate (Life Technologies) was added using a Flying Reagent Dispenser (FRD, Aurora Discovery, San Diego, CA) and the plates were incubated at room temperature for 2 hr. Fluorescence intensity (405 nm excitation, 460 nm and 530 nm emissions) was measured using an Envision plate reader (PerkinElmer, Shelton, CT). For cytotoxicity read, 4 uL of CellTiter-Glo reagent (Promega Corporation, Madison, WI) was added to each well of the assay plates using FRD. After 30min incubation at room temperature, the luminescence intensity was measured using ViewLux plate reader (PerkinElmer).
On the % scale 0 is the no-effect control and ±100 the full control effect.

| SMILES | activity change, negative = cytotoxicity | Potency |
| --- | --- | --- |
| CCc1cccc(CC)c1NC(=O)CN(CC(=O)O)CC(=O)O | 2.96% [at 35.3 µM] |  |
| O=C(O)[C@H](O)[C@@H](O)[C@H](O[C@@H]1O[C@H](CO)[C@H](O)[C@H](O)[C@H]1O)[C@H](O)CO | 17.8% [at 35.3 µM] |  |
| S=c1nccc[nH]1 | 3.4% |  |
| O=C(O)c1cc(-c2ccc(F)cc2F)ccc1O | 7.16% [at 35.3 µM] |  |
| C=CCCC(=O)/C=C/C1C(C)=CCCC1(C)C (stereo not given) | -2.66% |  |
| CCO[C@@H]1O[C@H](C(COCc2ccccc2)OCc2ccccc2)[C@H](OCc2ccccc2)[C@H]1O (stereo not given in full) | 1.45% [at 35.3 µM] |  |
| O=C(O)c1ccc2cc(C(=O)O)ccc2c1 | -5.22% |  |
| CC/C=C\CCCCCO | 4.12% |  |
| O=S(=O)(O)c1ccc(N=Nc2c(O)ccc3ccccc23)cc1 | -0.419% |  |
| Nc1cc(Cl)c(O)c(Cl)c1 | 2.04% |  |
| c1cnccn1 | 20% |  |
| Nc1nc(N)nc(-c2cc(Cl)ccc2Cl)n1 | -4.3% [at 35.3 µM] |  |
| ClCCl | 2.4% |  |
| O=C(/C=C/c1ccc(O)c(O)c1)O[C@@H](C(=O)O)[C@@H](OC(=O)/C=C/c1ccc(O)c(O)c1)C(=O)O | -5.55% |  |
| C=Cc1cccc(C)c1 |  | inactive |
| Cc1c(C)c2c(c(C)c1OC(=O)c1cccnc1)CC[C@@](C)(CCC[C@H](C)CCC[C@H](C)CCCC(C)C)O2 | -3.33% [at 35.3 µM] |  |
| CC(=O)c1ccc(C(C)=O)cc1 | 7.41% |  |
| COc1cc(/C=C/c2ccccc2)oc(=O)c1 | -4.58% |  |
| CCCCC/C=C\C/C=C\CCCCCCCC(=O)O |  | inactive |
| C1CCC(SSC2CCCCC2)CC1 | 9.09% |  |

| SMILES | activity change, negative = cytotoxicity | Potency |
| --- | --- | --- |
| CCCCCCCC/C=C\CCCCCCCCN | -10.9% [at 35.3 µM] |  |
| CCn1c2ccccc2c2cc([N+](=O)[O-])ccc21 | -27.3% |  |
| CCc1oc2ccccc2c1C(=O)c1cc(I)c(O)c(I)c1 | -18% [at 35.3 µM] |  |
| CC[N+](CC)(CC)CCOc1ccc(/C=C/c2ccccc2)cc1 | -11.4% [at 35.3 µM] |  |
| CN1CCN(Cc2cc(-c3ccc4[nH]c(=O)oc4c3)co2)[C@@H](c2ccc(F)cc2)C1 | 28.7% |  |
| CCCCCCCCCCCCOC(=O)c1ccc(O)cc1 | -11.9% |  |
| C[C@@H](O)[C@H](N)C(=O)O | 1.96% [at 15.8 µM] |  |
| Cc1ccc(O)c(N)c1 | -0.0581% |  |
| Nc1ccc(C(=O)O)c(O)c1 | 8.69% [at 35.3 µM] |  |
| COc1ccc(-c2coc3cc(O)ccc3c2=O)cc1 | 9.66% |  |
| CCC(=O)OC(=O)CC | -4.24% |  |
| COc1ccc(NC(=O)CC(C)=O)cc1 | 0.696% |  |
| CCCC(=O)OC(C)(C)Cc1ccccc1 | 3.19% |  |
| CCCC1CCC(=O)CC1 | -5.2% |  |
| [Cl][Pt-2]([Cl])([Cl])[Cl] | 12% |  |
| FC(F)(F)c1cccc(Cl)c1 | 0.174% |  |
| O=[N+]([O-])c1cccc(C(F)(F)F)c1 | 0.298% |  |
| COC(C)=O | -5.53% |  |
| CCC(C)n1ncn(-c2ccc(N3CCN(c4ccc(OC[C@H]5CO[C@](Cn6cncn6)(c6ccc(Cl)cc6Cl)O5)cc4)CC3)cc2)c1=O (stereo not given in full) | 5.24% [at 35.3 µM] |  |
| O[C@@H]([C@H](O)[C@H](O)CBr)[C@H](O)CBr | 1.11% |  |
